Data taken from paper PMC7862700, “An all-to-all approach to the identification of sequence-specific readers for epigenetic DNA modifications on cytosine”.

How the values were obtained:
Assay in all cases: DAPPL (digital affinity profiling via proximity ligation, sequencing); 10 mM Tris-HCl pH 7.5, 50 mM NaCl, 1 mM DTT, 4% glycerol, room temperature, 30 min; GST-TFs on glutathione beads, 16-mer random dsDNA library, 0.1% formaldehyde crosslink after washing; high values mean tight binding
Details in all cases: protein: recombinant; tags: N-terminal GST; dsDNA, one strand shown
[1] = biological target: T1, ERF (Homo sapiens, UniProt P50548 1-548)
T1 sequence: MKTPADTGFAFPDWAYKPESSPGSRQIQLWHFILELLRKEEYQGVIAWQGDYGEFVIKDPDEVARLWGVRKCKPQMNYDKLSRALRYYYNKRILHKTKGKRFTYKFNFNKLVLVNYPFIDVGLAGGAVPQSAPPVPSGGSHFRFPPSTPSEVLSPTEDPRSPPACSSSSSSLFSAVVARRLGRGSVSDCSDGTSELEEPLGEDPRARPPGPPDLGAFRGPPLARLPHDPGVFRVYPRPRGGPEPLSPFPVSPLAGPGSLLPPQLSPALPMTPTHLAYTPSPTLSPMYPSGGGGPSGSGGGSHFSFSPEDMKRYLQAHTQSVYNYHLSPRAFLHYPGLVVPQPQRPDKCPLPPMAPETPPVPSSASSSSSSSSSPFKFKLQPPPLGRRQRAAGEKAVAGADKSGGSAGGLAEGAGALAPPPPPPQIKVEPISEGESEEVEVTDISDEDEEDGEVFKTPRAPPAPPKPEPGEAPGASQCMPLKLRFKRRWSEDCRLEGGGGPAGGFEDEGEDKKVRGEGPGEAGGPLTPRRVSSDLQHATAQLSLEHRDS
How it was run: (§1)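 GST fusions of human transcription factors were expressed in yeast and captured with glutathione beads. Once given DNA barcodes and pooled alongside a tag-only sample, they were incubated for 30 min at room temperature with 200 nmole of a random double-stranded 16-mer DNA library in Tris/NaCl/DTT/glycerol buffer, then washed, crosslinked (0.1% formaldehyde), proximity-ligated, PCR-amplified and sequenced on an Illumina NextSeq500. The binding signal of each hexamer is its read frequency for a factor divided by its frequency for the tag-only sample.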

[2] = biological target: T2, ETV3L (Homo sapiens, UniProt Q6ZN32 1-361)
T2 sequence: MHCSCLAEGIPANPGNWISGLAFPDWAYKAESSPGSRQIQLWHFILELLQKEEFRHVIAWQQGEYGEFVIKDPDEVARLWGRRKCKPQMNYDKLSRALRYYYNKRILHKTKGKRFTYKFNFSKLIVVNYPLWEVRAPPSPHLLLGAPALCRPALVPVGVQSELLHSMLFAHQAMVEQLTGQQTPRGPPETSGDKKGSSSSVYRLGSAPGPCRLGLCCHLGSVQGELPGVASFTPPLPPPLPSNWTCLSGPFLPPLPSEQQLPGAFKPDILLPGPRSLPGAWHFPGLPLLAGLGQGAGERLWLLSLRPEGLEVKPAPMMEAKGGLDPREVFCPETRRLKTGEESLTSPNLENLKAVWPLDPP
How it was run: as §1

[3] = biological target: T3, ETS2 (Homo sapiens, UniProt P15036 1-469)
T3 sequence: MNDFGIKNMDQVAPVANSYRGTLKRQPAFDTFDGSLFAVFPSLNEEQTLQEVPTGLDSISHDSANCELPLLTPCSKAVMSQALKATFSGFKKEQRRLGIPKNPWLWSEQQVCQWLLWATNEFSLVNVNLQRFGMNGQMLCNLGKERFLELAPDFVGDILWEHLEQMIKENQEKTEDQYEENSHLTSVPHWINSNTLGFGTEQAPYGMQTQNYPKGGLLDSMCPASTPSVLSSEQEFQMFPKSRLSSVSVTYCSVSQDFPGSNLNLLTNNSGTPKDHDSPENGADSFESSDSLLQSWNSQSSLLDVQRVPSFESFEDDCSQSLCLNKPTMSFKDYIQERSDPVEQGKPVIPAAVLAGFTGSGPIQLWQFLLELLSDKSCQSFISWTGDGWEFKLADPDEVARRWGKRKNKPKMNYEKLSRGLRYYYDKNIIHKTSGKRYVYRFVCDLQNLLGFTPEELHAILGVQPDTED
How it was run: as §1

[4] = biological target: T4, SPDEF (Homo sapiens, UniProt O95238 1-335)
T4 sequence: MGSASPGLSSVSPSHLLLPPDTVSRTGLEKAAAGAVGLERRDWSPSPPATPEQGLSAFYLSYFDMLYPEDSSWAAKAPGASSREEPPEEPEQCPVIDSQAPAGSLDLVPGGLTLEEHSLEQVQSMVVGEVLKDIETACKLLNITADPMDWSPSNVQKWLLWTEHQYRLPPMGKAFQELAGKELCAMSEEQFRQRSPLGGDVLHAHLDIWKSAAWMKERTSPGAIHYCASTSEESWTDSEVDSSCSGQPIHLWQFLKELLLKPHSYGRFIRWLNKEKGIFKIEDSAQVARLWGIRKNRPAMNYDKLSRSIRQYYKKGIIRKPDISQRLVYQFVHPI
How it was run: as §1

[5] = biological target: T5, ETV7 (Homo sapiens, UniProt Q9Y603 1-341)
T5 sequence: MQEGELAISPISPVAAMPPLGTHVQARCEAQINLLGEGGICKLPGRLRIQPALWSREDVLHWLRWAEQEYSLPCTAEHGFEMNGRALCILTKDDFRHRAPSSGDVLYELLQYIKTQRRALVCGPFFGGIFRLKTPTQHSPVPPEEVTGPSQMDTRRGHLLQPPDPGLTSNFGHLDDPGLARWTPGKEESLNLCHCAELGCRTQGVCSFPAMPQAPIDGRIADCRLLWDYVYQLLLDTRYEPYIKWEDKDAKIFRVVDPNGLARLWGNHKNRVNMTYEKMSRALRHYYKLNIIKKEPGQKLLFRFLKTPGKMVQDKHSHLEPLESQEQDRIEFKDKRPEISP
How it was run: as §1

[6] = biological target: T6, ELF5 (Homo sapiens, UniProt Q9UKW6-2 1-255)
T6 sequence: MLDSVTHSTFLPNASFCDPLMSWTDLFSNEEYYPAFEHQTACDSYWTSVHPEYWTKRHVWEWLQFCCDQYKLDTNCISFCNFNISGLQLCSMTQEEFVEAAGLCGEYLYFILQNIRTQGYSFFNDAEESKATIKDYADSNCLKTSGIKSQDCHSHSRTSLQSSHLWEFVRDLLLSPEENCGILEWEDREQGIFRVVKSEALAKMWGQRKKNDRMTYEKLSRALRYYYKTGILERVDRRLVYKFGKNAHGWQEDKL
How it was run: as §1

[7] = biological target: T7, ETV3 (Homo sapiens, UniProt P41162-2 1-143)
T7 sequence: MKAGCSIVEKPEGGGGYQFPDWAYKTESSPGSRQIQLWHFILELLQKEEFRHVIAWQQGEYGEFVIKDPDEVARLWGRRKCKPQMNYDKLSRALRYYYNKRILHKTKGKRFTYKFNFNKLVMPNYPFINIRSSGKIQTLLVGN
How it was run: as §1

[8] = biological target: ETV6 (Homo sapiens, UniProt P41212 1-452)
Chain of ETV6 (P41212 whole entry): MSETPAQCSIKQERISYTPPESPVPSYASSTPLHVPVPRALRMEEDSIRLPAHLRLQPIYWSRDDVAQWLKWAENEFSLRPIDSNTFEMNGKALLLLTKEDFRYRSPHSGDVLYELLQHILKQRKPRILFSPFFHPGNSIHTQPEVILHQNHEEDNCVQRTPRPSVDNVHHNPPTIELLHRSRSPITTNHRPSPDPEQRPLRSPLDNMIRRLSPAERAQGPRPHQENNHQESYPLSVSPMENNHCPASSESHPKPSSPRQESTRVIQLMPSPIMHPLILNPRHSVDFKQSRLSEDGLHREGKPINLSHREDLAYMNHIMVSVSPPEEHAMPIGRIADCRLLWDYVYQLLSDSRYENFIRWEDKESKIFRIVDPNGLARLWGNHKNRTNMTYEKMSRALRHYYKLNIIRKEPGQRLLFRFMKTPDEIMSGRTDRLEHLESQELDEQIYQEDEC
How it was run: as §1

Sequence | binding signal [1] | binding signal [2] | binding signal [3] | binding signal [4] | binding signal [5] | binding signal [6] | binding signal [7] | binding signal [8]
TCTCTA | 1.24 fold enrichment (6-mer frequency, TF over GST control) | 1.29 fold enrichment (6-mer frequency, TF over GST control) | 1.22 fold enrichment (6-mer frequency, TF over GST control) | 1.24 fold enrichment (6-mer frequency, TF over GST control) | 1.34 fold enrichment (6-mer frequency, TF over GST control) | 1.21 fold enrichment (6-mer frequency, TF over GST control) | 1.3 fold enrichment (6-mer frequency, TF over GST control) | 1.21 fold enrichment (6-mer frequency, TF over GST control)
ATATAC | 1.19 fold enrichment (6-mer frequency, TF over GST control) | 1.17 fold enrichment (6-mer frequency, TF over GST control) | 1.26 fold enrichment (6-mer frequency, TF over GST control) | 1.29 fold enrichment (6-mer frequency, TF over GST control) | 1.24 fold enrichment (6-mer frequency, TF over GST control) | 1.12 fold enrichment (6-mer frequency, TF over GST control) | 1.17 fold enrichment (6-mer frequency, TF over GST control) | 1.19 fold enrichment (6-mer frequency, TF over GST control)
ATATCT | 1.23 fold enrichment (6-mer frequency, TF over GST control) | 1.21 fold enrichment (6-mer frequency, TF over GST control) | 1.17 fold enrichment (6-mer frequency, TF over GST control) | 1.22 fold enrichment (6-mer frequency, TF over GST control) | 1.2 fold enrichment (6-mer frequency, TF over GST control) | 1.18 fold enrichment (6-mer frequency, TF over GST control) | 1.19 fold enrichment (6-mer frequency, TF over GST control) | 1.14 fold enrichment (6-mer frequency, TF over GST control)
AAGTAT | 1.38 fold enrichment (6-mer frequency, TF over GST control) | 1.47 fold enrichment (6-mer frequency, TF over GST control) | 1.46 fold enrichment (6-mer frequency, TF over GST control) | 1.31 fold enrichment (6-mer frequency, TF over GST control) | 1.5 fold enrichment (6-mer frequency, TF over GST control) | 1.56 fold enrichment (6-mer frequency, TF over GST control) | 1.46 fold enrichment (6-mer frequency, TF over GST control) | 1.58 fold enrichment (6-mer frequency, TF over GST control)
GGCTCC | 1.28 fold enrichment (6-mer frequency, TF over GST control) | 1.27 fold enrichment (6-mer frequency, TF over GST control) | 1.21 fold enrichment (6-mer frequency, TF over GST control) | 1.48 fold enrichment (6-mer frequency, TF over GST control) | 1.25 fold enrichment (6-mer frequency, TF over GST control) | 1.33 fold enrichment (6-mer frequency, TF over GST control) | 1.3 fold enrichment (6-mer frequency, TF over GST control) | 1.25 fold enrichment (6-mer frequency, TF over GST control)
CCTCTA | 1.34 fold enrichment (6-mer frequency, TF over GST control) | 1.38 fold enrichment (6-mer frequency, TF over GST control) | 1.46 fold enrichment (6-mer frequency, TF over GST control) | 1.32 fold enrichment (6-mer frequency, TF over GST control) | 1.36 fold enrichment (6-mer frequency, TF over GST control) | 1.48 fold enrichment (6-mer frequency, TF over GST control) | 1.33 fold enrichment (6-mer frequency, TF over GST control) | 1.3 fold enrichment (6-mer frequency, TF over GST control)
CGTTTT | 1.15 fold enrichment (6-mer frequency, TF over GST control) | 1.29 fold enrichment (6-mer frequency, TF over GST control) | 1.16 fold enrichment (6-mer frequency, TF over GST control) | 1.14 fold enrichment (6-mer frequency, TF over GST control) | 1.25 fold enrichment (6-mer frequency, TF over GST control) | 1.14 fold enrichment (6-mer frequency, TF over GST control) | 1.21 fold enrichment (6-mer frequency, TF over GST control) | 1.24 fold enrichment (6-mer frequency, TF over GST control)
